Data from PubChem BioAssay AID1159580 (chemical genetic matrix, 2015).
Hit rate of the full screen: of about 5,500 compounds, about 2,000 (36%) were called active. Roughly 18% stayed inconclusive and do not appear here. No stated cut-off is given here; in the data, active means normalized growth mostly below about 0.91 (no sharp cut-off); inconclusive means no clear call, values can overlap the other calls; inactive means mostly above about 0.92. Some of the results follow.

Assay: chemical genetic growth profiling, strain panel (AID 1159580);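 further: tested at 20 µM; growth read once vehicle control cultures reached saturation at 30 °C; 1 = growth at the plate median or of vehicle wells; lower values mean less growth of the strain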
Details: growth OD
[1] = S. cerevisiae deletion strains, locus YAL013W, strain DEP1, active compounds read low
[2] = S. cerevisiae deletion strains, locus YBR229C, strain ROT2, active compounds read low
[3] = S. cerevisiae deletion strains, locus YCL061C, strain MRC1, active compounds read low
[4] = S. cerevisiae deletion strains, locus YDL101C, strain DUN1, active compounds read low
[5] = S. cerevisiae deletion strains, locus YDR150W, strain NUM1, active compounds read low
[6] = S. cerevisiae deletion strains, locus YEL061C, strain CIN8, active compounds read low
[7] = S. cerevisiae deletion strains, locus YGR078C, strain PAC10, active compounds read low
[8] = S. cerevisiae deletion strains, locus YHR030C, strain SLT2, active compounds read low
[9] = S. cerevisiae deletion strains, locus YHR087W, strain rtc3, active compounds read low
[10] = S. cerevisiae deletion strains, locus YJR043C, strain POL32, active compounds read low
[11] = S. cerevisiae deletion strains, locus YJR075W, strain HOC1, active compounds read low
[12] = S. cerevisiae deletion strains, locus YKL190W, strain CNB1, active compounds read low
[13] = S. cerevisiae deletion strains, locus YLR039C, strain RIC1, active compounds read low
[14] = S. cerevisiae deletion strains, locus YLR058C, strain SHM2 (second series), active compounds read low
[15] = S. cerevisiae deletion strains, locus YLR085C, strain ARP6, active compounds read low
[16] = S. cerevisiae deletion strains, locus YLR262C, strain YPT6, active compounds read low
[17] = S. cerevisiae deletion strains, locus YML094W, strain GIM5, active compounds read low
[18] = S. cerevisiae deletion strains, locus YMR219W, strain ESC1, active compounds read low
[19] = S. cerevisiae deletion strains, locus YNL153C, strain GIM3, active compounds read low
[20] = S. cerevisiae deletion strains, locus YNL298W, strain CLA4 (second series), active compounds read low
[21] = S. cerevisiae deletion strains, locus YNL322C, strain KRE1, active compounds read low
[22] = S. cerevisiae deletion strains, locus YNR030W, strain Alg12, active compounds read low
[23] = S. cerevisiae deletion strains, locus YPL055C, strain LGE1, active compounds read low
[24] = S. cerevisiae deletion strains, locus YPL241C, strain CIN2, active compounds read low
[25] = S. cerevisiae deletion strains, locus YPR135W, strain CTF4, active compounds read low

Measured: normalized growth

CC(=O)C1COc2ccc(C)cc2C1=O (stereo not drawn)
inactive: [1] 0.972 | [3] 0.916 | [5] 0.984 | [6] 0.924 | [7] 0.952 | [9] 0.916 | [10] 0.931 | [11] 0.903 | S. cerevisiae deletion strains, locus YMR263W, strain SAP30, active compounds read low 0.96 | [19] 0.954 | [20] 0.855 | [21] 0.979 | [22] 0.901 | [23] 0.93 | [24] 0.914
active: [2] 0.898 | [4] 0.838 | [8] 0.291 | S. cerevisiae deletion strains, locus YJL187C, strain SWE1, active compounds read low 0.888 | [12] 0.832 | [13] 0.173 | [14] 0.923 | [15] 0.44 | [16] 0.176 | [17] 0.848 | [18] 0.928 | [25] 0.58

c1ccc(Sc2c(-c3ccccc3)nc3ccccn23)cc1
inactive: [4] 0.929 | [5] 0.8 | [9] 0.921 | [10] 0.93 | [17] 0.886 | [19] 0.931 | S. cerevisiae strains, strain wild type, active compounds read low 0.92
active: [1] 0.895 | [2] 0.9 | [3] 0.906 | [6] 0.869 | [7] 0.884 | [8] 0.193 | [11] 0.833 | [12] 0.79 | [13] 0.657 | [14] 0.899 | [15] 0.275 | [16] 0.78 | [18] 0.897 | [20] 0.781 | [21] 0.915 | [22] 0.714 | [23] 0.725 | [24] 0.692 | [25] 0.431
